In the library only some 1.6% were active in any assay of this set; here they are far more common.
NSD2 inh – NSD2 (human) methyltransferase inhibition; O96028; NSD2 peptide methylation, AlphaScreen, 120 min; inhibition, % at 12.5 µM; hit rate 0.54% among 310,000; in the data active means inhibition above about 50%
GC-B act – GC-B (human) receptor activation. AID 1920062. activation, % at 10 µM. HEK293-GC-B cells, CNP EC30, cGMP TR-FRET; 0% at EC30 CNP, 100% saturating CNP. hit rate 0.11% among 370,000;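 active means activation at 10 µM reaching about 35% in either raw or pattern-adjusted values, limit read from the data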
Efflux pump mplx – inhibitors of Candida antifungal efflux pumps expressed in yeast; S. cerevisiae Candida pump triplex, Nile Red efflux; inhibition, % at 10 µM; hit rate 0.44% among 330,000;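 active means plate passing quality check with inhibition over a set limit, or well fluorescence over plate mean plus 4 SD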;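 further: Nile Red retained in pooled yeast measured as flow cytometry median fluorescence; higher means more Nile Red kept so more efflux inhibition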
Rce1 inhib – blocks yeast Ras-converting enzyme | calls only | hit rate 0.27% among 290,000 | Q03530 | yeast membranes, quenched prenylated peptide cleavage fluorescence;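 active means fall in fluorescence gain of 50% or more versus controls, with final raw signal at or below 3038400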
V-ATPase pHluor – regulators of yeast V-ATPase proton transport | S. cerevisiae, pHLuorin cytosolic pH fluorescence | response, % at 10 µM | hit rate 0.37% among 350,000; in the data active means response mostly above about 7.3%, no sharp cut-off; inactive means mostly below about 5.4%; further: actives read high
GC-A act – GC-A (human) enzyme activation; HEK293 GC-A cells, cGMP TR-FRET, EC30 ANP; 0% at EC30 ANP, 100% saturating ANP; activation, % at 10 µM; hit rate 0.14% among 370,000; AID 1671463; in the data active means activation above about 40%
Target sequence (P16066 whole entry, looked up): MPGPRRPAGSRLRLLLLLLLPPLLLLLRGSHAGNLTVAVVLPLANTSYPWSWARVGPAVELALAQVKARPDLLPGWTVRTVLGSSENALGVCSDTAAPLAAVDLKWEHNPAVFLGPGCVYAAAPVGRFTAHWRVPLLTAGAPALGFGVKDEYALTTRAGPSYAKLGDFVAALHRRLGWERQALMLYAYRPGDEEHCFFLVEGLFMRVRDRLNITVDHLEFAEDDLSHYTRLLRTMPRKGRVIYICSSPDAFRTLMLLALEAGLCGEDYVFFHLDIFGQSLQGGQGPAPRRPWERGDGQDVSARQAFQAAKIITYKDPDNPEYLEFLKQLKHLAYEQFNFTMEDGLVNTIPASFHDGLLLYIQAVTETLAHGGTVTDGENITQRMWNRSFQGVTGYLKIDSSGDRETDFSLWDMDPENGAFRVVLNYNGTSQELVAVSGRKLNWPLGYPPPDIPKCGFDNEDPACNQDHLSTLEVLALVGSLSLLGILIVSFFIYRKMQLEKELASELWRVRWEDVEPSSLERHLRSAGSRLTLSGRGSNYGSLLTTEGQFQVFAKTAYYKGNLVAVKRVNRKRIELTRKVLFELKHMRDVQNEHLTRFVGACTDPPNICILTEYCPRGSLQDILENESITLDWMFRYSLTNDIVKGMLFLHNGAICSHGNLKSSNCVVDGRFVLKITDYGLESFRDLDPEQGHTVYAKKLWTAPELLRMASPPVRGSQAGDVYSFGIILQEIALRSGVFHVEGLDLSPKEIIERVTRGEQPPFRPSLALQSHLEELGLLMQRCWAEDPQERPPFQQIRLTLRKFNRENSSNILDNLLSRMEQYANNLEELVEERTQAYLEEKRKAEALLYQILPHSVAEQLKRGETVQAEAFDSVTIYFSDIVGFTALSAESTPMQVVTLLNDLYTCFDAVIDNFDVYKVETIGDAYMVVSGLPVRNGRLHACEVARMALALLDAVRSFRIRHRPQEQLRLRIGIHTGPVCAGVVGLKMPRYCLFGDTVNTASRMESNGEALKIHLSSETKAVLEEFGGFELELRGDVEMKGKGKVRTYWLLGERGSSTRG
Each line names hits and unclear results; the compound was inactive in the other large screens.

CCCCCCCCN1C(=O)[C@@H](CC(=O)NCc2cccs2)C[C@@]2(C(=O)OC)C1=C[C@H](C(C)C)O[C@@H]2C1CC1	none (no result: NSD2 inh, Efflux pump mplx, Rce1 inhib, V-ATPase pHluor)
Nn1c(SCC(=O)NC2CCCCC2)nnc1-c1cc(-c2ccc(F)cc2)n[nH]1	none (no result: Efflux pump mplx, Rce1 inhib, V-ATPase pHluor)
O=C(NCc1cccnc1)c1cccc(S(=O)(=O)N2CCOCC2)c1	V-ATPase pHluor 15
COc1cc2c(cc1OC)C(C)=NC1(CCCCC1)C2	Rce1 inhib active
O=C(N/N=C/c1ccc([N+](=O)[O-])o1)C(O)c1ccccc1 (stereo not given)	none
CC1CC1C(=O)Nc1nc(-c2ccc(Cl)s2)cs1 (stereo not given)	GC-A act 50.5
O=c1ccc(N=Nc2ccccc2)ccc1O	V-ATPase pHluor 44
Cc1nc2ccc(S(=O)(=O)NCC(=O)NCc3ccccc3C)cc2s1	none (no result: Efflux pump mplx, Rce1 inhib, V-ATPase pHluor)
CCOC(=O)c1cn2ccc(C)cc2n1	none
Cn1cnc([N+](=O)[O-])c1S(=O)(=O)Oc1cccc2ccccc12	none (no result: Efflux pump mplx, Rce1 inhib)
COc1ccccc1CNC(=O)c1ccccc1N	Rce1 inhib active
C[C@H](O)[C@@H]1CN2CCc3c([nH]c4c(-c5ccc6c(c5)OCO6)cccc34)[C@@H]2C[C@@H]1N(C)C(=O)Nc1ccccc1	none (no result: NSD2 inh, Efflux pump mplx, Rce1 inhib, V-ATPase pHluor)
CC(C)n1c(N2CCN(C(=O)c3cccs3)CC2)nc2ccccc21	none (no result: Rce1 inhib)
CCCc1cc(=O)n2[nH]c(C)c(-c3ccccc3)c2n1	Rce1 inhib active
CCOc1ccc(CN(C)c2nc(-c3cccnc3)nc3ccccc23)cc1OC	V-ATPase pHluor 16
Cc1ccc2c(c1)C(CS(=O)(=O)NC1CCCC1)NC2 (stereo not given)	none (no result: NSD2 inh, Efflux pump mplx, Rce1 inhib, V-ATPase pHluor)
COC(=O)c1ccc(/C=C/c2ccc3cccc(OC(C)=O)c3n2)cc1	V-ATPase pHluor 27
COC(=O)[C@H](CC(C)C)N1Cc2nnn(CC3CCCCC3)c2-c2ccccc2S1(=O)=O	none (no result: NSD2 inh, Efflux pump mplx, Rce1 inhib, V-ATPase pHluor)
COCCCNC(=O)c1ccccc1Oc1ccccc1	none
O=C1c2ccccc2C(=O)N1OS(=O)(=O)c1ccc(F)cc1	GC-A act 41.6
Cc1ccc(S(=O)(=O)N2CCN(C(=O)C3CCCO3)CC2)cc1C (stereo not given)	none
CCOc1ccc(S(=O)(=O)N(C)C)cc1-c1nc2c(C(C)(C)C)nn(C)c2c(=O)[nH]1	GC-B act 68, GC-A act 58 (no result: NSD2 inh)
Cc1ccc(S(=O)(=O)N2CCN(C(=O)c3cc4c(C)nn(-c5ccccc5)c4s3)CC2)cc1	Rce1 inhib active
CC(C)(C)c1ccc(S(=O)(=O)/N=C2\C=C(NS(=O)(=O)c3ccccc3)C(=O)c3ccccc32)cc1	NSD2 inh 108
Cc1ccc(N=Cc2c(O)n(C)c(=O)n(C)c2=O)nc1	Rce1 inhib active
COc1cc(/C=C2/C(=O)c3cccc([N+](=O)[O-])c3C2=O)c(Br)cc1O	NSD2 inh 55 (no result: Rce1 inhib)
CC(C)CNc1cccc2c1S(=O)(=O)N(Cc1cn(Cc3ccc(F)cc3)nn1)Cc1ccccc1O2	none (no result: NSD2 inh, Efflux pump mplx, Rce1 inhib, V-ATPase pHluor)
Cc1cc(C)c2nc(N(CCCN(C)C)C(=O)c3ccc4c(c3)CCCC4)sc2c1	Rce1 inhib active (no result: V-ATPase pHluor)
Oc1ccc(/C=C/c2cc(O)cc(O)c2)cc1	none (no result: NSD2 inh)
CCc1ccc(N(CC(=O)NC2CCCC2)C(=O)CCC(=O)Nc2ccccn2)cc1	none
Cc1ccc(SCC(=O)NCCSC(C)(C)C)cc1	V-ATPase pHluor 19
CCCC1CCC2(CC1)CCC2OC(=O)Nc1ccc(C)cc1 (stereo not given)	none (no result: Efflux pump mplx, Rce1 inhib, V-ATPase pHluor)
O=C(/C=C/c1ccccc1)Oc1ccccc1O	none (no result: GC-B act, Efflux pump mplx, Rce1 inhib, V-ATPase pHluor, GC-A act)
Cc1cc(C)c(S(=O)(=O)ON2C(=O)c3ccccc3C2=O)cc1C	GC-B act 36.4
COc1ccc(NC2CCCCC2NS(=O)(=O)c2ccc(C)cc2)cc1 (stereo not given)	V-ATPase pHluor 21.0
Oc1ccc(/C=N/Nc2cc(N3CCCC3)nc(N3CCCC3)n2)cc1O	NSD2 inh 109.9
Cc1cc(NC(C)c2ccccc2)n2ncc(-c3ccccc3)c2n1 (stereo not given)	GC-A act 50
O=C(CNS(=O)(=O)c1c(F)cc(F)cc1Br)OCC(=O)N1CCCC1=O	V-ATPase pHluor 13.4
Fc1ccc(N2CCN(c3ncnc4c3nnn4Cc3ccccc3Cl)CC2)cc1	none
CCc1cc(N2CCOCC2)cc2c1[nH]c1ccccc12	Rce1 inhib active
COc1ccc(C(CNC(=O)COc2ccc(C)c(C)c2)N2CCCCC2)cc1 (stereo not given)	none
Fc1cccc(CNC2CCC23CCC(c2ccccc2)CC3)c1 (stereo not given)	none (no result: Efflux pump mplx, Rce1 inhib, V-ATPase pHluor)
COC(=O)C1CN(Cc2cn(Cc3ccc(Cl)cc3)nn2)CCS(=O)(=O)N1Cc1ccccc1 (stereo not given)	none (no result: NSD2 inh, Efflux pump mplx, Rce1 inhib, V-ATPase pHluor)
CC(=O)N1CCN(C2=NC(=O)N(c3ccc(Br)cc3)C(=O)C2)CC1	none (no result: Efflux pump mplx, Rce1 inhib, V-ATPase pHluor)
COc1ccc(CNC(=O)Cc2c[nH]c3ccccc23)cc1OC	none
COc1ccc(C)cc1NC(=O)CSc1nnc(-c2n[nH]c3c2CCC3)n1N	none (no result: Efflux pump mplx, Rce1 inhib, V-ATPase pHluor)
O=C(/C=C\c1ccccc1)NCC(=O)N/N=C/c1ccc(O)cc1O	V-ATPase pHluor 12 (no result: GC-B act, GC-A act)
c1ccc(Nc2cccc(Nc3ccccc3)n2)cc1	Rce1 inhib active
CCC(COC)Oc1cc(NCc2ccccc2)c2ncn(C(C)C)c2c1 (stereo not given)	GC-B act 57 (no result: NSD2 inh, Rce1 inhib)
Cc1cc(C)n(-c2ccc(C(=O)NCC(c3ccco3)N3CCCC3)cc2)n1 (stereo not given)	V-ATPase pHluor 16 (no result: Rce1 inhib)
CC(=O)c1ccc(NC(=O)NC2CCCCN(Cc3ccc(Cl)cc3)C2=O)cc1 (stereo not given)	none (no result: NSD2 inh, Efflux pump mplx, Rce1 inhib, V-ATPase pHluor)
CC1CCC/C(=C\Nc2ccccc2C(=O)O)C1=O (stereo not given)	Rce1 inhib active
C[C@@]12CCC=C[C@H]1[C@H](c1ccc(/C=C/c3ccccc3)cc1F)N(Cc1ccccc1)C2=O	Rce1 inhib active (no result: NSD2 inh)
Cn1cnc([N+](=O)[O-])c1Sc1nc(N)nc2c1ncn2Cc1ccccc1	GC-B act 44 (no result: Efflux pump mplx, Rce1 inhib)
CCN(CC)CCn1c2ccccc2c2cnc(N=CN(C)C)c(C#N)c21	Rce1 inhib active
CCOc1ccccc1N(CC(=O)Nc1ccc(OC)c(OC)c1)S(=O)(=O)c1ccccc1	none
Cc1ccc(OCC(=O)Nc2ccc(S(=O)(=O)N3CCOCC3)cc2)c(Br)c1	Rce1 inhib active
O=C(Nc1ccc(C(=O)O)cc1)/C(=C\c1ccc2c(c1)OCO2)NC(=O)c1ccc(Br)o1	none
COc1ccc(OCC(=O)Nc2nc3ccccc3[nH]2)cc1	none

Source: PubChem BioAssay
